Laboratory results: PubChem BioAssay (EPA / NIEHS)
Inconclusive results are not listed. Active and inactive are the calls of the source. Rule for the calls, unless noted: active = hit-call score of the fitted dose curve at least 0.9, where 1 is the maximum; inconclusive = response in the unintended direction; inactive = score below 0.9.

What was measured:
[1] = target: Retinoic acid receptor alpha (Homo sapiens) (UniProt P10276); assay: ATG_DR5_RAR_CIS: Attagene CIS-FACTORIAL HepG2 Assay for human Retinoic Acid Receptor Alpha (RARE), DR5 submotif (AID 2282934; active = hit-call score of the fitted dose curve at least 0.9, where 1 is the maximum; inactive = score below 0.9); details: HepG2 Attagene cis-factorial RARE DR5 reporter, mRNA; actives raise or lower the signal
Retinoic acid receptor alpha (Homo sapiens), sequence (P10276 whole entry, looked up): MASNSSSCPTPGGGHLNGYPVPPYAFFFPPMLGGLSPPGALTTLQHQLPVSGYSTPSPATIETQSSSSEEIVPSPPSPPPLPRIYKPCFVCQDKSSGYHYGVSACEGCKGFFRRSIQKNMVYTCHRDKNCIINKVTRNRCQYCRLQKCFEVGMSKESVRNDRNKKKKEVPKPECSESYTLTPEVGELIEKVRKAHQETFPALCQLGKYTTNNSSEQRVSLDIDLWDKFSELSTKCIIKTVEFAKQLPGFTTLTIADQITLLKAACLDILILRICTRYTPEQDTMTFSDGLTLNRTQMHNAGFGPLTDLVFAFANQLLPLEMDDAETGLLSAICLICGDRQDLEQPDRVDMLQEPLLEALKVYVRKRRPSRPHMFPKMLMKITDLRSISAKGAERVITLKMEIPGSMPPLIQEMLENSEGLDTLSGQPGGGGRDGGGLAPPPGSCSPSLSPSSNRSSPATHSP
Procedure, shortened: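 HepG2 cells transiently transfected with multiplexed reporter units under cis (DR5 RARE) promoters, so endogenous transcription factor activity is measured. After 24 h compound exposure, reporter mRNA is quantified by RT-PCR with fluorescent labelling and capillary electrophoresis; bidirectional fitting versus DMSO.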

[2] = target: Nuclear receptor subfamily 1 group I member 3 (Homo sapiens) (UniProt Q14994); assay: ATG_CAR_TRANS: Attagene TRANS-FACTORIAL HepG2 Assay for human Constitutive Androstane Receptor (CAR) (AID 2282969); details: HepG2 Attagene TRANS-FACTORIAL CAR reporter;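 note: activators raise reporter mRNA above DMSO so AC50 marks induction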
Nuclear receptor subfamily 1 group I member 3 (Homo sapiens), sequence (Q14994 whole entry, looked up, the tested form may be a part): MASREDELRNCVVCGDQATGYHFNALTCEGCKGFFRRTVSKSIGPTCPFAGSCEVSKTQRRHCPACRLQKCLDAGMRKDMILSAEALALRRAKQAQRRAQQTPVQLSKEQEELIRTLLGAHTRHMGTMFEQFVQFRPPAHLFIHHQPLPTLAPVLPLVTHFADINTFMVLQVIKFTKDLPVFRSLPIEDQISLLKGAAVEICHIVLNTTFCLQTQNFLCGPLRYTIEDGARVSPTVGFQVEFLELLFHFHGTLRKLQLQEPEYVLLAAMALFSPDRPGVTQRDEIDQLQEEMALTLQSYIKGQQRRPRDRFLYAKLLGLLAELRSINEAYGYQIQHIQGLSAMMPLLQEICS
Procedure, shortened: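 HepG2 cells transiently transfected with multiplexed GAL4-UAS reporter units expressing chimeric NR-Gal4 proteins; compound exposure 24 h. Reporter mRNA measured by RT-PCR, 6-FAM labelling, HpaI digestion and capillary electrophoresis; gain-of-signal fitted against DMSO baseline.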

[3] = ATG_M_19_TRANS: Attagene TRANS-FACTORIAL HepG2 Assay for M19 Transcription Factor (Internal Marker) (AID 2282974); details: HepG2 Attagene TRANS-FACTORIAL M19 internal marker reporter
Procedure, shortened: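 HepG2 cells transiently transfected with multiple GAL4-UAS reporter transcription units were exposed to chemicals for 24 h. Reporter mRNA was read by RT-PCR, 6-FAM primer extension, HpaI digestion and capillary electrophoresis; gain of signal fitted relative to DMSO.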

[4] = target: Oxysterols receptor LXR-alpha (Homo sapiens) (UniProt Q13133); assay: ATG_LXRa_TRANS: Attagene TRANS-FACTORIAL HepG2 Assay for human Liver X Receptor alpha (LXRa) (AID 2282980); details: HepG2 Attagene TRANS reporter, LXRa transactivation
Oxysterols receptor LXR-alpha (Homo sapiens), sequence (Q13133 whole entry, looked up, the tested form may be a part): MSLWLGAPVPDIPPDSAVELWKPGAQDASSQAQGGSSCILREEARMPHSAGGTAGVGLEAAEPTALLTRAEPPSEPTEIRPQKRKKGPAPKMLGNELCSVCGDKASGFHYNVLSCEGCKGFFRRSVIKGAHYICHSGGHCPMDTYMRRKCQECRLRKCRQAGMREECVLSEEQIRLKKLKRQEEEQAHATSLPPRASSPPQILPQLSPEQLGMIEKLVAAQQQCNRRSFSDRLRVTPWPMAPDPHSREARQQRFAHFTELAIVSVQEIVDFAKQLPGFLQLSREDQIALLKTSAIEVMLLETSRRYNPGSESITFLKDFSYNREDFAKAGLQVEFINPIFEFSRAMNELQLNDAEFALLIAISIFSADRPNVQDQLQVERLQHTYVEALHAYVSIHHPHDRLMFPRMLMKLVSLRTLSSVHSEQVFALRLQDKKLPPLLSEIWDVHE
Procedure, shortened: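 Read-out: reporter transcript levels by RT-PCR plus capillary electrophoresis, fluorescence intensity. Transiently transfected HepG2, exogenous NR-GAL4 chimera, GAL4-UAS reporters; 24 h compound exposure. Activity = increase over DMSO negative control.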

[5] = ATG_M_32_TRANS: Attagene TRANS-FACTORIAL HepG2 Assay for M32 Transcription Factor (Internal Marker) (AID 2282984); details: HepG2 Attagene TRANS M32 internal marker reporter;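 note: transcript level of a background control reporter unit measured by RT-PCR and capillary electrophoresis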
Procedure, shortened: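 Human hepatoma HepG2, transient MRTU transfection, 24 h treatment. RNA → RT-PCR → fluorescent primer extension → HpaI digest (2 h, 37 C) → CE. Positive-direction fit vs DMSO.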

[6] = target: Nuclear receptor subfamily 4 group A member 2 (Homo sapiens) (UniProt P43354); assay: ATG_NURR1_TRANS: Attagene TRANS-FACTORIAL HepG2 Assay for human Nuclear Receptor Related Protein 1 (NURR1) (AID 2282985); details: HepG2 Attagene TRANS reporter, mRNA readout
Nuclear receptor subfamily 4 group A member 2 (Homo sapiens), sequence (P43354 whole entry, looked up): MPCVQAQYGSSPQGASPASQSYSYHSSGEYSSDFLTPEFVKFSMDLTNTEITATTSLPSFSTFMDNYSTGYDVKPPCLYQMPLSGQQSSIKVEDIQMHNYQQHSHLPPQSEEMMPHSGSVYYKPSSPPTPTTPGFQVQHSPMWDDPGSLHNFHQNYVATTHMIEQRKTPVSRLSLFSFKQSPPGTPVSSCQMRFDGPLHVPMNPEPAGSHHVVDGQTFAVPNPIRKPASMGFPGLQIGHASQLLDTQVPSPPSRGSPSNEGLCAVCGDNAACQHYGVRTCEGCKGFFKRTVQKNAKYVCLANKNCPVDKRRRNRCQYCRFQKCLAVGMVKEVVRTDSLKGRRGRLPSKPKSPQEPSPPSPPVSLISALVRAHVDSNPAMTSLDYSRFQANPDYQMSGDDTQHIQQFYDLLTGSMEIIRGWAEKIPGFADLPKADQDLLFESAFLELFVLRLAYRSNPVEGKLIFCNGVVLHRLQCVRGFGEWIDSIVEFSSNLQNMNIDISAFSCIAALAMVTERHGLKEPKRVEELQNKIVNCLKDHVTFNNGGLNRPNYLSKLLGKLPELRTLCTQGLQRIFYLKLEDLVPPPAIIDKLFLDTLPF
Procedure, shortened: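 After 24 h chemical dosing, total RNA from transiently transfected HepG2 cells was reverse-transcribed and reporter cDNA PCR-amplified, FAM-labelled and analysed by capillary electrophoresis. Activity fitted in positive direction, DMSO as negative control.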

[7] = target: human RAR-related Orphan Receptor gamma (RORg), RORC (gene 6097) (UniProt P51449); assay: ATG_RORg_TRANS: Attagene TRANS-FACTORIAL HepG2 Assay for human RAR-related Orphan Receptor gamma (RORg) (AID 2283011)
human RAR-related Orphan Receptor gamma (RORg), RORC (gene 6097), sequence (P51449 whole entry, looked up, the tested form may be a part): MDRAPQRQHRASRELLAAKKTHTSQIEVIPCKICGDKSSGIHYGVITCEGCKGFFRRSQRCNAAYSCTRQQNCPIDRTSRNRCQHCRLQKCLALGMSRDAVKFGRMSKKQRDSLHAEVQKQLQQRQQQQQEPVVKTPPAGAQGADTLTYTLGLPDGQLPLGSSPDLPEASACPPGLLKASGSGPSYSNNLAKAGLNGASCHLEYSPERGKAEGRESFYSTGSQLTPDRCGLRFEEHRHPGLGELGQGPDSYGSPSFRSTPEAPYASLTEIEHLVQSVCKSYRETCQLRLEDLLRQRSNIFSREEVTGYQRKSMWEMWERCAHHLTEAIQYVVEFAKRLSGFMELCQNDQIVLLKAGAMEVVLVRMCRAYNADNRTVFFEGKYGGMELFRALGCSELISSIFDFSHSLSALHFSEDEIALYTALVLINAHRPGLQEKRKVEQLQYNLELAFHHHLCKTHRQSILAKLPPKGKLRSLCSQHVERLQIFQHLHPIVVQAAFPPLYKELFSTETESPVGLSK
Procedure, shortened: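 Transient MRTU transfection of HepG2 (TRANS format, exogenous NR-Gal4 chimera). 24 h dosing. Total RNA → oligo(dT) RT → PCR → 6-FAM labelling → HpaI cut → CE. Gain vs DMSO.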

[8] = target: human Thyroid Receptor alpha (THRa1), THRA (gene 7067) (UniProt P10827); assay: ATG_THRa1_TRANS: Attagene TRANS-FACTORIAL HepG2 Assay for human Thyroid Receptor alpha (THRa1) (AID 2283014)
human Thyroid Receptor alpha (THRa1), THRA (gene 7067), sequence (P10827 whole entry, looked up, the tested form may be a part): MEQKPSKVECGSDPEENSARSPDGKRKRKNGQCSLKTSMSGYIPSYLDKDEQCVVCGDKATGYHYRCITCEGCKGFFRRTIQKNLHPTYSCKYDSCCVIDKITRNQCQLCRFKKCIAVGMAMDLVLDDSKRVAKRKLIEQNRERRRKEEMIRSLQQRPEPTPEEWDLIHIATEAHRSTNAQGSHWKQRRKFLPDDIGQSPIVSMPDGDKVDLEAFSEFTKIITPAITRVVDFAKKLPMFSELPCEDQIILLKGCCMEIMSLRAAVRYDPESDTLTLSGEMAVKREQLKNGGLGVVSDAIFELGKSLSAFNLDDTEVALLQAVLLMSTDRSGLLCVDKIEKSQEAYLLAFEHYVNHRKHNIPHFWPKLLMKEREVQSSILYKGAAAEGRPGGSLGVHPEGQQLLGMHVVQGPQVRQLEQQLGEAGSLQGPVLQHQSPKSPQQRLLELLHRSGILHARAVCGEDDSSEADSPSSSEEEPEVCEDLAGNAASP
Procedure, shortened: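 Transient HepG2 transfection, NR-Gal4 chimera driving GAL4-UAS reporters; 24 h compound exposure; total RNA, oligo(dT) RT, PCR, fluorescent primer extension, capillary electrophoresis. Upward direction vs DMSO control.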

[9] = TOX21_p53_BLA_p2_viability: Viability Assessment in the Tox21 HCT-116 p53 Agonism Beta-lactamase Assay, Phase 2 (AID 2283591);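 note: compound exposure lasted 16 h at 37 °C; actives lower the ATP signal meaning cytotoxicity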
Procedure, shortened: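 HCT-116 p53-bla cells (4000/well) rested 5 h at 37C, then received compounds in DMSO (217-fold dilution) for 16 h at 37C, 5% CO2. After the CCF4 read, CellTiter-Glo was added; ATP luminescence was read after 30 min at room temperature.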

[10] = TOX21_p53_BLA_p3_viability: Viability Assessment in the Tox21 HCT-116 p53 Agonism Beta-lactamase Assay, Phase 3 (AID 2283593);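 note: cells exposed to compound for 16 h before reading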
Procedure, shortened: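 HCT-116 cells (4000/well) rested 5 h at 37C, then got DMSO compounds by pin tool (217-fold dilution) for 16 h at 37C, 5% CO2. After the bla read, CellTiter-Glo was added and luminescence read at 30 min, room temperature.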

[11] = TOX21_p53_BLA_p4_viability: Viability Assessment in the Tox21 HCT-116 p53 Agonism Beta-lactamase Assay, Phase 4 (AID 2283597);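 note: hits lower the luminescence signal meaning cytotoxicity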
Procedure, shortened: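 We seeded HCT116 p53 reporter cells at 4000/well and waited 5 h. We then added compounds in DMSO at a 217-fold dilution and incubated for 16 h. Viability was read as CellTiter-Glo luminescence after 30 min at RT.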

[12] = ACEA_ER_AUC_viability: ACEA Biosciences xCELLigence Real-Time Cell Analysis on Estrogen Receptor Agonism for Viability (AID 2283782);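 note: continuous compound exposure with impedance area under curve over 80 h; hit means loss of impedance signal meaning reduced cell growth or viability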
Procedure, shortened: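 T-47D human breast cells in phenol red-free RPMI1640 with 10% charcoal-stripped FBS were dosed with an 8-point 1:4 dilution series from 100 uM top final concentration, in duplicate. Impedance-based growth was followed for 80 h; AUC analysed versus DMSO.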

[13] = ATG_PPRE_CIS: Attagene CIS-FACTORIAL HepG2 Assay for human Peroxisome Proliferator-activated Response Element (PPRE) (AID 2282958; active = hit-call score of the fitted dose curve at least 0.9, where 1 is the maximum; inactive = score below 0.9); details: HepG2 PPRE cis-element reporter, Attagene transcription factor profiling; actives raise or lower the signal
Procedure, shortened: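 HepG2 cells transiently transfected with multiplexed cis-element reporter units measure endogenous transcription factor activity. After 24 h compound exposure, reporter mRNA is quantified by RT-PCR, 6-FAM labeling, HpaI digestion and capillary electrophoresis; bidirectional fits are made against DMSO baseline.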

[14] = ATG_GAL4_TRANS: Attagene TRANS-FACTORIAL HepG2 Assay for GAL4 (Internal Marker) (AID 2282976); details: HepG2 Attagene TRANS GAL4 internal marker reporter
Procedure, shortened: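 RT-PCR/capillary electrophoresis readout of reporter mRNA. HepG2, transient MRTU transfection (GAL4-UAS reporters), 24 h compound exposure. Background-control endpoint, positive direction vs DMSO baseline.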

[15] = target: Oxysterols receptor LXR-beta (Homo sapiens) (UniProt P55055); assay: ATG_LXRb_TRANS: Attagene TRANS-FACTORIAL HepG2 Assay for human Liver X Receptor beta (LXRb) (AID 2282981); details: HepG2 Attagene TRANS GAL4-LXRb reporter, mRNA
Oxysterols receptor LXR-beta (Homo sapiens), sequence (P55055 whole entry, looked up, the tested form may be a part): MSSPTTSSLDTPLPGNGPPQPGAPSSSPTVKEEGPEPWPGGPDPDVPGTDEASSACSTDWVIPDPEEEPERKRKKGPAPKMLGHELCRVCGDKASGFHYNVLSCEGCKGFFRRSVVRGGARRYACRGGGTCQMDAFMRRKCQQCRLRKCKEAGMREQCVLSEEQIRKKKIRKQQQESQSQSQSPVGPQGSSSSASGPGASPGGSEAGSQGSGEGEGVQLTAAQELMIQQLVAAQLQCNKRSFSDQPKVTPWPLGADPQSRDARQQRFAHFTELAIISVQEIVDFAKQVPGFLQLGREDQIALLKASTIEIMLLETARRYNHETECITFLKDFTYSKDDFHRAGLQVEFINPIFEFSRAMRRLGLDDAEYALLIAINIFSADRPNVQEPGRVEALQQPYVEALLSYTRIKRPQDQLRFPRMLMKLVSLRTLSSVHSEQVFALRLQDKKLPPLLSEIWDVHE
Procedure, shortened: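 In this TRANS format, exogenous chimeric NR-Gal4 protein activity, not endogenous factors, drives reporter expression in transfected human HepG2 cells. Exposure lasted 24 h; reporter mRNA was read by fluorescent capillary electrophoresis.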

[16] = target: human Peroxisome Proliferator-activated Receptor delta (PPARd), PPARD (gene 5467) (UniProt Q03181); assay: ATG_PPARd_TRANS: Attagene TRANS-FACTORIAL HepG2 Assay for human Peroxisome Proliferator-activated Receptor delta (PPARd) (AID 2283002)
human Peroxisome Proliferator-activated Receptor delta (PPARd), PPARD (gene 5467), sequence (Q03181 whole entry, looked up, the tested form may be a part): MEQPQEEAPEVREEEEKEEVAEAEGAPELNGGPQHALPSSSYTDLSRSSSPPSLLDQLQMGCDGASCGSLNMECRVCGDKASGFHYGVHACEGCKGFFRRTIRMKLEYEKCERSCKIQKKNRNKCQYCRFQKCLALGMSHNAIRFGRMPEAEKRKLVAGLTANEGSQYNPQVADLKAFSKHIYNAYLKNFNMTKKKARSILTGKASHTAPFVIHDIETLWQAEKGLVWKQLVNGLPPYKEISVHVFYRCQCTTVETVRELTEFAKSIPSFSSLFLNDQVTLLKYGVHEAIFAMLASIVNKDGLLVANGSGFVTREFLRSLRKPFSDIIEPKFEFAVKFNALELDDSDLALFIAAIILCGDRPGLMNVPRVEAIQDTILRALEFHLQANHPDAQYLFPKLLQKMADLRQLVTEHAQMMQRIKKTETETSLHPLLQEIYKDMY
Procedure, shortened: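 HepG2 cells transiently transfected with multiplexed GAL4-UAS reporter units and exogenous chimeric NR-Gal4 proteins; 24 h compound exposure. Reporter mRNA measured by RT-PCR, 6-FAM labelling, HpaI digestion and capillary electrophoresis; gain of signal versus DMSO.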

[17] = target: human RAR-related Orphan Receptor beta (RORb), RORB (gene 6096) (UniProt Q92753); assay: ATG_RORb_TRANS: Attagene TRANS-FACTORIAL HepG2 Assay for human RAR-related Orphan Receptor beta (RORb) (AID 2283010)
human RAR-related Orphan Receptor beta (RORb), RORB (gene 6096), sequence (Q92753 whole entry, looked up, the tested form may be a part): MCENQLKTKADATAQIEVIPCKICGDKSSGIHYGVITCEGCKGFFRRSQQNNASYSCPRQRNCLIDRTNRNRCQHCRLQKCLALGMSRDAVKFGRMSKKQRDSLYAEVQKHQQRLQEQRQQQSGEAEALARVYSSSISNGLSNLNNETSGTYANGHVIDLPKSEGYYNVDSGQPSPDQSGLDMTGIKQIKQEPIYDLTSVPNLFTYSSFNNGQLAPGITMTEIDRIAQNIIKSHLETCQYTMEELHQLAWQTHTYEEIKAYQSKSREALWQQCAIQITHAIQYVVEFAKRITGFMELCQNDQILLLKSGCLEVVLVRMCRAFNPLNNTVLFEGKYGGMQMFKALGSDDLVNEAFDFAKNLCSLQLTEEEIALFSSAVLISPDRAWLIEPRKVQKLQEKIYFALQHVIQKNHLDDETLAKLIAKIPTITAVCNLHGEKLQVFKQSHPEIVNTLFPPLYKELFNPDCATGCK
Procedure, shortened: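 HepG2 cells transiently transfected with GAL4-UAS reporter units expressing chimeric NR-Gal4 protein; reporter mRNA measured 24 h after dosing by RT-PCR, 6-FAM labelling and capillary electrophoresis. Gain-of-signal fitted relative to DMSO baseline.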

[18] = CCTE_Harrill_HTTr_Viability_MCF7: CCTE's 6-hour Cell Viability Assessment for the High-Throughput Transcriptomics (HTTr) Platform, in MCF-7 cells cultured in DMEM + 10% fetal bovine serum, Harrill Lab (AID 2284010; active = hit-call score of the fitted dose curve at least 0.9, where 1 is the maximum; inactive = score below 0.9)
Procedure, shortened: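 MCF-7 cells in DMEM + 10% FBS, 384-well, exposed 6 h to an eight-point dilution series. Membrane integrity scored by high-content imaging of propidium iodide exclusion; bidirectional fit versus DMSO.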

[19] = CCTE_Harrill_HTTr_Apoptosis_MCF7: CCTE's 6-hour Apoptosis Assessment for the High-Throughput Transcriptomics (HTTr) Platform, in MCF-7 cells cultured in DMEM + 10% fetal bovine serum, Harrill Lab (AID 2284011; active = hit-call score of the fitted dose curve at least 0.9, where 1 is the maximum; inactive = score below 0.9)
Procedure, shortened: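 Read-out: CellEvent Caspase 3/7 Green signal by high content imaging, gain-of-signal indicating apoptosis. MCF-7 cells, DMEM + 10% FBS, eight-point dilution series, 6 h exposure. Curves fitted bidirectionally relative to DMSO negative control.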

[20] = target: Bile acid receptor (Homo sapiens) (UniProt Q96RI1); assay: ATG_IR1_CIS: Attagene CIS-FACTORIAL HepG2 Assay for human Nuclear Receptor Subfamily 1 Group H Member 4 (NR1H4), IR1 submotif (AID 2282946; active = hit-call score of the fitted dose curve at least 0.9, where 1 is the maximum; inactive = score below 0.9); details: IR1 reporter transcription, actives raise or lower the signal
Bile acid receptor (Homo sapiens), sequence (Q96RI1 whole entry, looked up): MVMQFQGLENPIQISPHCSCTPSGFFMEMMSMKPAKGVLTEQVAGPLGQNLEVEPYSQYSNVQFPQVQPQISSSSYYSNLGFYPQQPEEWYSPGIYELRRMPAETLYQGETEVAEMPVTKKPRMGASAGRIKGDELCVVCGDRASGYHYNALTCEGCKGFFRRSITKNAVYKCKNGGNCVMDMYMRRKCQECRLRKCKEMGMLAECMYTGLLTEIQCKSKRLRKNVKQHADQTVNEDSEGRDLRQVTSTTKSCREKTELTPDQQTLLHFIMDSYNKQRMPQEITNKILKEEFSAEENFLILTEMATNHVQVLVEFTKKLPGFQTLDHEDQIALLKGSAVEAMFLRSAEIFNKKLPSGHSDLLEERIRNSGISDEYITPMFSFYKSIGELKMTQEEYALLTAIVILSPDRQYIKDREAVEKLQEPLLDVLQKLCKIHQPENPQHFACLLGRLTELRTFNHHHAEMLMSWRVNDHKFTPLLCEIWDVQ
Procedure, shortened: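 Transient MRTU transfection, HepG2; 24 h dosing; RNA → RT-PCR → 6-FAM primer extension → HpaI digest → capillary electrophoresis fluorescence. Gain/loss of signal fitted relative to DMSO.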

Measured: AC50

COC(C)(C)CCC[C@H](C)C/C=C/C(C)=C/C(=O)OC(C)C
active: [6] 121 µM | [12] 79.3 µM
inactive: [1] | [2] | [3] | [4] | [5] | [7] | [8] | [9] | [10] | [11]

C[N+](=O)[O-]
inactive: [13] | [14] | [4] | [15] | [16] | [8] | [9] | [11]

CCCCOC(=O)CCC(=O)OCCCC
inactive: [1] | [13] | [2] | [14] | [6] | [16] | [17] | [7] | [8] | [9]

COc1ncc(F)c2nc(S(=O)(=O)Nc3c(F)cccc3F)nn12
inactive: [3] | [14] | [4] | [6] | [18] | [19]

CC1(C)C(=O)NC(=O)NC1=O
inactive: [3] | [14] | [5] | [6] | [17] | [7] | [8] | [9] | [10] | [11]

Cc1ccccc1CCl
inactive: [1] | [13] | [2] | [14] | [15] | [5] | [16] | [17] | [7] | [12]

ClCCCCCCCl
inactive: [1] | [4] | [15] | [5] | [6] | [17] | [7]

CCC(=O)c1ccc(Cl)cc1
inactive: [1] | [13] | [2] | [14] | [4] | [15] | [6] | [16] | [7] | [8] | [12]

Cc1ccc(OP(=O)(Oc2ccc(C)cc2)Oc2ccc(C)cc2)cc1 (tested in a mixture with another compound)
inactive: [1] | [13] | [3] | [9] | [11] | [12] | [18] | [19]

O=C(O)CCCc1ccc(N(CCCl)CCCl)cc1
active: [12] 27.3 µM
not listed: [1] | [2] | [4] | [7] | [8] | [9] | [15]
inactive: all other assays above

O=C=Nc1ccccc1
inactive: [1] | [2] | [3] | [14] | [15] | [17] | [12] | [18] | [19]

CC1(C)CC(=O)CC(C)(C)N1[O]
not listed: [4] | [7] | [8] | [10] | [17] | [18] | [19]
inactive: all other assays above

ClCC(Cl)Cl
inactive: [2] | [14] | [7] | [9] | [10]
